# The whole screen tested about 52,000 compounds, of which about 4,300 (8.3%) were called active. The full list was thinned out, with actives kept by preference. Values without a mark were called inactive. Rule as the data show it: active = survival mostly below about 52% (no sharp cut-off); inactive = mostly above about 56%.
# System: DeltatarO mutant
# Experiment: S. aureus survival, RN4220 and DeltatarO strains – OD600, teichoic acid synthesis inhibitors, primary screen (AID 463173)
# Conditions: S. aureus RN4220 wild type/DeltatarO growth, OD600, 18 h, active compounds read low, screened at 18.75 µg/mL (by protocol)
row,Structure (SMILES),survival
1,O=S(=O)(Nc1ccc(-c2ccc(N3CCCC3)nn2)cc1)c1ccc(Br)cc1,94%
2,Cc1ccccc1Nc1c(-c2ccc(N3CCOCC3)cc2)nc2ccccn12,41% (active)
3,Cc1ccc(Cn2cnc3nc4c(cc3c2=O)CCCC4)cc1,81%
4,Fc1ccccc1C(NCCc1ccc(Cl)cc1)c1nnc(-c2ccccc2)o1 (centres undefined),-9% (active)
5,COc1ccc(NC(=O)c2oc3ccccc3c2NC(=O)c2cc3ccccc3o2)c(OC)c1,72%
6,O=C(CSc1c2c(nc3ccc(Cl)cc13)CCCC2)N1CCN(c2cccc(Cl)c2)CC1,51% (active)
7,CCc1ccc(NC(=O)CN2C(=O)C(c3ccc(F)cc3)=NC2(C)C)cc1,81%
8,Cc1ccc(CN(Cc2ccco2)C(=O)c2cccc(C)c2)cc1,68%
9,O=C(NCc1cccc(Cl)c1)C1CCCN(c2ncnc3onc(-c4ccc(F)cc4)c23)C1 (centres undefined),90%
10,Cc1ccc(S(=O)Cc2ccc(C(=O)NCc3ccc(OC(C)C)cc3)o2)cc1 (centres undefined),51%
11,COc1ccc(CCNC(=O)c2ccc3c(c2)sc2nc(-c4ccc(C)cc4)cn23)cc1OC,81%
12,Cc1ccc(CCNS(=O)(=O)c2ccc3c(c2)C(C(C)C)C(=O)N3)cc1 (centres undefined),116%
13,CNC(=O)c1ccc(Nc2nnc(-c3ccc(C)c(S(=O)(=O)N4CCOCC4)c3)c3ccccc23)cc1,61%
14,O=C1C(c2ccc(C(F)(F)F)cc2)=C(Nc2ccc(Cl)cc2)c2ccccc21,63%
15,CC(CCc1ccccc1)NC(=O)Cn1ncc2c3ccccc3n(Cc3ccccc3F)c2c1=O (centres undefined),92%
16,Cc1cc(NC(=O)c2oc3c(c2C)-c2[nH]ncc2CC3)ccc1Br,3% (active)
17,COc1ccccc1C(OC(=O)c1ccco1)C(=O)NCC1CCCO1 (centres undefined),85%
18,Cc1ccccc1NC(=O)c1c(C)oc2ccc(O)c(CN3CCCC3)c12,80%
19,CCOC(=O)c1c(C)[nH]c(CCC(=O)NCc2ccc(F)cc2)c1C,89%
20,Cc1ccc(S(=O)(=O)c2nnn3c2nc(NCCc2ccccc2)c2sccc23)cc1,65%
21,Cc1cc(C)c2oc(C(=O)Nc3nc4ccc(Cl)cc4s3)cc(=O)c2c1,61%
22,Cc1ccc(S(=O)(=O)c2nc(-c3ccccc3)oc2SCC(=O)NC2CCCCC2)cc1,166%

row,Structure (SMILES),survival
1,O=C1C2C3C=CC(C3)C2C(=O)N1c1ccc(-c2nc3ccccc3o2)cc1 (centres undefined),89%
2,Cc1cc(C)c2c(=O)cc(CSCC(=O)Nc3ccccc3Cl)[nH]c2c1,90%
3,CCOc1ccc(-n2c(SC(C)C(=O)OC)nc3c([nH]c4ccccc43)c2=O)cc1 (centres undefined),0% (active)
4,CCOc1ccc(-c2c(C)nn3c(-c4ccccc4)c(C(=O)NCCOC)cnc23)cc1OCC,-5% (active)
5,CCOc1ccc(Nc2c(S(=O)(=O)c3ccc(C)cc3)cnc3ccccc23)cc1,43% (active)
6,Cc1ccc(C)c(NS(=O)(=O)c2ccc3oc(=O)c4ncn(C)c4c3c2)c1,82%
7,CS(=O)(=O)NCCc1csc2nc(-c3ccccc3)nn12,-2% (active)
8,COc1cc(C(=O)n2nc(-c3ccco3)nc2NCc2ccc(Cl)cc2)cc(OC)c1OC,82%
9,CC(C)c1ccc(OC(=O)c2cc(-c3ccc4c(c3)OCCO4)on2)cc1,8% (active)
10,CN1CC(C(=O)O)CC1=O (centres undefined),83%
11,CC(C)OCCCNC(=O)CCCn1c(SCC(N)=O)nc2c(sc3ccccc32)c1=O,88%
12,Cc1cccc(-c2nnc(N(C(=O)C3CCC3)C(C)C)s2)c1,113%
13,N#Cc1ccc(CSCC(=O)NN=C2CCCC2)cc1,65%
14,O=C(C1COc2cc(S(=O)(=O)Nc3ccc(Cl)cc3)ccc2O1)N1CCCC1 (centres undefined),71%
15,CCOC(=O)c1cc(-c2ccc(C)cc2)n(CCC(=O)Nc2ccc(C(C)C)cc2)c1C,61%
16,CCc1ccc(C(=O)c2cn(CC(=O)NCc3ccc(C)cc3)c3nc(C)ccc3c2=O)cc1,98%
17,CCc1ccc(-n2nc(CO)c(C(=O)NCCCCc3ccccc3)n2)cc1,47%
18,Cc1ccc(-c2nn3c(-c4ccccc4C)nnc3c3ccccc23)cc1,40%
19,O=C(Nc1cc(Cl)ccc1O)c1cc(-c2ccc3c(c2)OCO3)on1,58%
20,Cc1noc2ncnc(N3CCCC(C(=O)Nc4cccc(C(F)(F)F)c4)C3)c12 (centres undefined),93%
21,Cc1cccc(-n2cc(-c3ccccc3)nc2SCC(=O)Nc2ccccc2Cl)c1,115%
22,Cc1ccc(N=Cc2ccc(C)o2)cc1,98%

# Reference: PubChem BioAssay AID463173 (ICCB-Longwood Screening Facility, Harvard Medical School, 2010)
